From PubChem BioAssay (Tox21)
Inconclusive results are not listed. Active and inactive are the calls of the source. Unless noted, calls follow the shape of the dose curve; as a rule, active = well fitted curve in the direction sought with a large enough effect in the repeat runs; inconclusive = weak or mixed curves; inactive = no such curve, though single readings can be large; an effect the other way counts as inactive or inconclusive.

Experiments:
[1] = target: Retinoic acid receptor RXR-alpha (Homo sapiens) (UniProt P19793); assay: qHTS assay to identify small molecule agonists of the RXR signaling pathway (AID 1159527; calls by dose curve; also: nearly all actives have a fitted effect of over 35% in size)
Chain of Retinoic acid receptor RXR-alpha (Homo sapiens) (P19793 whole entry, looked up): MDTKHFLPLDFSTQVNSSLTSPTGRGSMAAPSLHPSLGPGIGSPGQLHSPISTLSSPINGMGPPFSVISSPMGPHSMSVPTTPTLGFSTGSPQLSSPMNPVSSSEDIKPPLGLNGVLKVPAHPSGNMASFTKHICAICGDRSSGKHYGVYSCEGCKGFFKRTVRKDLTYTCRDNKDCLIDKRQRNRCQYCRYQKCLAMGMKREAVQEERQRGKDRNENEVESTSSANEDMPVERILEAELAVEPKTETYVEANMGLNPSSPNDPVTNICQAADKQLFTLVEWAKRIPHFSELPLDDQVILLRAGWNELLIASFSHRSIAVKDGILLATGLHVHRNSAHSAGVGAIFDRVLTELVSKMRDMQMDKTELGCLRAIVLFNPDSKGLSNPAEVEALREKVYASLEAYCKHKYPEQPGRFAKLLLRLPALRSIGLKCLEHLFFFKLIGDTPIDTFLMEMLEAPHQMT
Outline: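 Agonist mode; 9-cis retinoic acid positive control. HEK 293T UAS-bla reporter cells, 2% charcoal-stripped FBS, 16 hr compound exposure at 37 C/5% CO2. LiveBLAzer B/G FRET substrate 2 hr RT; ex 405, em 460/530 nm.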

[2] = qHTS assay to identify small molecule agonists of the RXR signaling pathway - cell viability counter screen (AID 1159529); also: nearly all actives have a fitted effect of over 50% in size
Outline: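 Luminescence from CellTiter-Glo (30 min, RT) measured viability in the same wells as the beta-lactamase reporter readout. Cells: GeneBLAzer RXR-alpha HEK 293T, 2% charcoal-stripped FBS. Compound exposure 16 hr, 37 C.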

[3] = qHTS assay to identify small molecule antagonists of the retinoid acid receptor (RAR) signaling pathway - cell viability counter screen (AID 1159551); also: nearly all actives have a fitted effect of over 35% in size
Outline: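 Cells (C3RL4) are plated, incubated overnight, dosed with compound in DMSO, then given retinol at 1 uM final. After 6 h at 37 C, CellTiter-Glo is added and luminescence read following 30 min at room temperature.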

[4] = qHTS assay to identify small molecule antagonists of the retinoic acid receptor (RAR) signaling pathway (AID 1159552; also: nearly all actives have a fitted effect of over 50% in size)
Outline: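 Luminescence from a RARE luciferase reporter in C3RL4 cells served as read-out. Cells received compounds together with 1 uM final retinol and incubated 6 hr at 37 C before detection reagent was added for 30 min at room temperature.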

[5] = qHTS assay to identify small molecule agonists of the retinoic acid receptor (RAR) signaling pathway (AID 1159553); details: C3RL4 RARE luciferase reporter, agonist, 6 h; activation: at 73.3 µM (top of the series)
Outline: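 Seed C3RL4 reporter cells at 1,000 per well and incubate overnight at 37 C. Add compounds in DMSO, incubate 6 hr. Add luciferase reagent, wait 30 min at room temperature, read luminescence.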

[6] = qHTS assay to identify small molecule antagonists of the estrogen related receptor (ERR) signaling pathway from Tox21 library - cell viability counter screen (AID 1224834); also: nearly all actives have a fitted effect of over 30% in size
Outline: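 ERR cells, 2,000/well; 6 h settle at 37 C/5% CO2; pin-tool compound transfer in DMSO; 17.5 h at 37 C; CellTiter-Fluor, 30 min; fluorescence intensity.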

[7] = target: Luciferin 4-monooxygenase (Photinus pyralis) (UniProt P08659); assay: qHTS assay to identify small molecule inhibitors of firefly luciferase (AID 1224835); also: nearly all actives have a fitted effect of over 25% in size
Chain of Luciferin 4-monooxygenase (Photinus pyralis) (P08659 whole entry, looked up): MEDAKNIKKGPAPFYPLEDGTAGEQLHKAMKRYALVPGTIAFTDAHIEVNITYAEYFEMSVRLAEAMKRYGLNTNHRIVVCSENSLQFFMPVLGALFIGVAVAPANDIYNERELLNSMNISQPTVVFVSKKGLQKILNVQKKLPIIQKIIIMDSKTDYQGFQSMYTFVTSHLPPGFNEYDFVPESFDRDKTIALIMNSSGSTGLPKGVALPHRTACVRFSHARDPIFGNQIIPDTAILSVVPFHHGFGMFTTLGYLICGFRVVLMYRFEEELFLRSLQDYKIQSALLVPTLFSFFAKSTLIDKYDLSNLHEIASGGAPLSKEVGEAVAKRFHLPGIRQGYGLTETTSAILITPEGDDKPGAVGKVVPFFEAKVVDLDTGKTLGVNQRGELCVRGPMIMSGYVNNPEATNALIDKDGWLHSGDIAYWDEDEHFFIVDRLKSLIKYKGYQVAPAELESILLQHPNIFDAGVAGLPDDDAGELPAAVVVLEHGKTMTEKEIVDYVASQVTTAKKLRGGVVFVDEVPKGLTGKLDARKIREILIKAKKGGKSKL
Outline: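 Quantitative HTS format; KM concentrations of both substrates. Purified P. pyralis FLuc activity quantified from luminescence images.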

[8] = qHTS assay to identify small molecule agonists of the constitutive androstane receptor (CAR) signaling pathway - cell viability counter screen (AID 1224836); also: nearly all actives have a fitted effect of over 45% in size
Outline: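 Viability read-out: CellTiter-Fluor fluorescence after 23 h compound exposure at 37 C/5% CO2 in double-stable HepG2-CYP2B6-hCAR cells, with PK11195 present at 0.75 uM final; compounds tested in 15-point titration.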

[9] = qHTS assay to identify small molecule antagonists of the constitutive androstane receptor (CAR) signaling pathway - cell viability counter screen (AID 1224837); also: nearly all actives have a fitted effect of over 45% in size
Outline: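 Viability was measured with CellTiter-Fluor in a HepG2 line carrying stably transfected hCAR and a CYP2B6-2.2kb construct. Cells were exposed for 23 hr at 37 C to 15 compound concentrations with 50 nM CITCO as agonist.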

[10] = qHTS assay to identify small molecule antagonists of the estrogen related receptor signaling pathway with the pleiotropic PPARgamma coactivator (PGC) from Tox21 10K library - cell viability counter screen (AID 1224840; active = well fitted cell-killing curve with a large enough effect in the repeat runs, not every such curve was filed as active; also: nearly all actives have a fitted effect of over 40% in size)
Outline: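 Multiplexed viability counter screen in the PGC/ERR cell line: cells treated with DMSO-dissolved compounds for 17.5 hours at 37 C, then viability measured as CellTiter-Fluor fluorescence.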

[11] = target: Thyrotropin receptor (Homo sapiens) (UniProt P16473); assay: qHTS assay to identify small molecule agonists of the thyroid stimulating hormone receptor (TSHR) signaling pathway (AID 1224843; calls by dose curve; also: nearly all actives have a fitted effect of over 45% in size)
Chain of Thyrotropin receptor (Homo sapiens) (P16473 whole entry, looked up): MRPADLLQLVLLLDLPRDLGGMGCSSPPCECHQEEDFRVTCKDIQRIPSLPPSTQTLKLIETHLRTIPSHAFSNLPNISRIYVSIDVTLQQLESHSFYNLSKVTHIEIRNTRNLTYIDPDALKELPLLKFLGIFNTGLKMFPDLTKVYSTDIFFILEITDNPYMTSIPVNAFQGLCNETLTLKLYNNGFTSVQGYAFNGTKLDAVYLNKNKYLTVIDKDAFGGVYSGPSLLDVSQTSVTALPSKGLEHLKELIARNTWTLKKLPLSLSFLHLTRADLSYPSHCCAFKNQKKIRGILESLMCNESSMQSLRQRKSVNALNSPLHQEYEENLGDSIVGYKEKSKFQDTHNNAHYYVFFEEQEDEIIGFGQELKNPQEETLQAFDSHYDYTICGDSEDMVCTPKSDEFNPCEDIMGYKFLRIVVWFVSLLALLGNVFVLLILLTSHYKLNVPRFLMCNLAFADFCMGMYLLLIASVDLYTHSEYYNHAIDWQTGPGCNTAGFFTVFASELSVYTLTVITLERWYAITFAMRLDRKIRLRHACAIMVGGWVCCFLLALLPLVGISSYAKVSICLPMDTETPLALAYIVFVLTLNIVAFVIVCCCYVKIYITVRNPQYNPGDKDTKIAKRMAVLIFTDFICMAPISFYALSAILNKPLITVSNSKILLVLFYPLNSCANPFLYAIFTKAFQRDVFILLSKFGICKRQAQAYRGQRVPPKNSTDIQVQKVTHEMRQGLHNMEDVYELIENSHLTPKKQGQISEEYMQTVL
Outline: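 Using 15 concentrations per compound in triplicate, cAMP production was monitored in TSHR-HEK293 cells after 30 min compound incubation at RT; HTRF reagents followed, with fluorescence intensity recorded after 1 h.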

[12] = qHTS assay to identify small molecule agonists of the hypoxia (HIF-1) signaling pathway - cell viability counter screen (AID 1224844; calls by dose curve; also: nearly all actives have a fitted effect of over 50% in size)
Outline: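 Cytotoxicity was measured in parallel with the HRE-driven beta-lactamase readout: after 17 hrs of compound exposure at 37C, HRE-bla ME-180 cells received CellTiter-Glo and luminescence was recorded 30 min later.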

[13] = qHTS assay to identify small molecule agonists of H2AX (AID 1224845; active = well fitted activation curve with a large enough effect in the signal ratio in the repeat runs, not every such curve was filed as active; the % refers to the signal ratio)
Outline: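 Wild-type CHO-K1 cells plated overnight, then exposed 3 hr at 37C to compounds at 15 concentrations (0.76% DMSO). Lysed, then HTRF anti-pH2AX(S139)-cryptate/anti-H2AX-d2 detection after 24 hr at room temperature; emissions 665 and 620 nm.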

[14] = qHTS assay to identify small molecule agonists of the hypoxia (HIF-1) signaling pathway (AID 1224846; active = well fitted activation curve with a large enough effect in the signal ratio in the repeat runs, not every such curve was filed as active; the % refers to the signal ratio)
Outline: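 Compounds from the Tox21 10K library, dissolved in DMSO, are tested for induction of a hypoxia response element–controlled beta-lactamase reporter in ME-180 cells. Exposure lasts 17 hrs at 37C after a 5 hr settling period, followed by CCF4-AM FRET substrate.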

[15] = qHTS assay to identify small molecule agonists of H2AX - cell viability counter screen (AID 1224847; calls by dose curve; also: top concentration of the series differs between compounds; nearly all actives have a fitted effect of over 30% in size)
Outline: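 CHO-K1 wt, 1000 cells/well, o/n 37C; cpds 15 conc, 3 h 37C, 0.76% DMSO; CellTiter-Glo, 30 min RT, luminescence.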

[16] = target: Nuclear receptor subfamily 1 group I member 3 (Homo sapiens) (UniProt Q14994); assay: qHTS assay to identify small molecule antagonists of the constitutive androstane receptor (CAR) signaling pathway (AID 1224838);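 also: HepG2 cells stably expressing hCAR with CYP2B6 luciferase reporter stimulated by CITCO; nearly all actives have a fitted effect of over 40% in size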
Chain of Nuclear receptor subfamily 1 group I member 3 (Homo sapiens) (Q14994 whole entry, looked up): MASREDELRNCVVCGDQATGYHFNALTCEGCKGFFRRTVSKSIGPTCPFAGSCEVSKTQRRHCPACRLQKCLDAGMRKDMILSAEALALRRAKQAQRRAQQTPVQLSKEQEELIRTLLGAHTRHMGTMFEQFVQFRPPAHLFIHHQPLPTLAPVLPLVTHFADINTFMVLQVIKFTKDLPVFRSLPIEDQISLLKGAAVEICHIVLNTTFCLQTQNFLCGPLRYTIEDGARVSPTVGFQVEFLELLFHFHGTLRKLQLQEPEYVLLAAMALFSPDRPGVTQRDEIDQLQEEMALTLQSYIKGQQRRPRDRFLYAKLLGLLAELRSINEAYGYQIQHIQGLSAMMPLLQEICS
Outline: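 Antagonist mode used CITCO at a final 50 nM to activate CAR in human hepatoma HepG2 cells carrying stable hCAR and a 2.2 kb CYP2B6 promoter-luciferase construct. Compounds were tested at 15 concentrations over 24 h, with luminescence as the end point.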

[17] = target: Nuclear receptor subfamily 1 group I member 3 (Homo sapiens) (UniProt Q14994); assay: qHTS assay to identify small molecule agonists of the constitutive androstane receptor (CAR) signaling pathway (AID 1224839); also: nearly all actives have a fitted effect of over 15% in size
Outline: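 Luminescence read-out (ONE-Glo, 30 min, room temperature) from double-stable HepG2-CYP2B6-hCAR cells exposed 24 h to 15-point compound series in presence of 0.75 uM PK11195 final.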

[18] = qHTS assay to identify small molecule antagonists of the estrogen related receptor signaling pathway with the pleiotropic PPARgamma coactivator (PGC) from Tox21 10K library (AID 1224841; call rule not given here; also: actives are mostly falling curves and most rising ones were filed inactive; nearly all actives have a fitted effect of over 50% in size)
Outline: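 Steps: plate 2,000 PGC/ERR cells per well; incubate 6 h at 37 C with 5% CO2; transfer compounds from DMSO stocks by pin tool; incubate 18 h at 37 C; add One-Glo; measure luminescence 30 min later.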

[19] = qHTS assay to identify small molecule agonists of the estrogen related receptor signaling pathway with the pleiotropic PPARgamma coactivator (PGC) from Tox21 10K library (AID 1224842); also: nearly all actives have a fitted effect of over 15% in size
Outline: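 PGC/ERR reporter cells (NTP line) were seeded 2,000 per well, rested 6 h at 37 C/5% CO2, then pin-dosed with compounds in DMSO for 18 h at 37 C; luciferase read by One-Glo luminescence after 30 min at room temperature.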

[20] = qHTS assay to identify small molecule antagonists of the estrogen related receptor (ERR) signaling pathway from Tox21 library (AID 1224848); also: nearly all actives have a fitted effect of over 50% in size
Outline: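 Tox21 10K compounds in DMSO tested for ERR pathway antagonism in NTP's ERR cell line; 18 h, 37 C exposure; ONE-Glo luminescence.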

Measured: Potency

CC(C)=CC(C)(C)C
inactive: [1] | [2] | [3] | [4] | [5] | [6] | [7] | [8] | [9] | [10] | [11] | [12] | [13] | [14] | [15]

O=C1OC(=O)c2cc(Oc3ccc4c(c3)C(=O)OC4=O)ccc21
inactive: [1] | [2] | [3] | [4] | [5] | [6] | [7] | [8] | [9] | [10] | [11] | [12] | [13] | [14] | [15]

C1=C\CC/C=C\CC/1
inactive: [1] | [2] | [3] | [4] | [5] | [6] | [7] | [9] | [16] | [17] | [10] | [12] | [14] | [15]

CC1=CC[C@H](CC=O)C1(C)C
inactive: [1] | [2] | [3] | [4] | [5] | [6] | [7] | [8] | [9] | [10] | [11] | [13] | [14] | [15]

CCC(O)C(C)(C)C (stereo not given)
inactive: [1] | [2] | [3] | [4] | [5] | [6] | [7] | [8] | [9] | [10] | [11] | [12] | [13] | [14] | [15]

CNC(=O)C(c1ccccc1)c1ccccc1
inactive: [1] | [2] | [3] | [4] | [5] | [6] | [7] | [8] | [9] | [10] | [11] | [12] | [13] | [14] | [15]

CCC1Nc2cc(Cl)c(S(N)(=O)=O)cc2S(=O)(=O)N1 (stereo not given)
inactive: [1] | [2] | [3] | [4] | [5] | [6] | [7] | [8] | [9] | [10] | [11] | [12] | [13] | [14] | [15]

NS(=O)(=O)c1ccccc1OC(F)(F)F
inactive: [1] | [2] | [3] | [4] | [5] | [6] | [7] | [8] | [9] | [10] | [18] | [19] | [12] | [14] | [15] | [20]

Cc1ccccc1C
inactive: [1] | [2] | [3] | [4] | [5] | [6] | [7] | [8] | [9] | [10] | [18] | [19] | [14] | [15] | [20]

CC1(N)CCC(C(C)(C)N)CC1 (stereo not given)
inactive: [1] | [2] | [3] | [4] | [5] | [6] | [7] | [8] | [9] | [10] | [11] | [12] | [13] | [14] | [15]

CCOC(=O)OCC/C(SC(=O)OCC)=C(\C)N(C=O)Cc1cnc(C)nc1N
inactive: [1] | [2] | [3] | [4] | [5] | [6] | [7] | [8] | [9] | [10] | [11] | [13] | [14] | [15]

Cc1ccc(S(=O)(=O)NC(=O)NC2CCCCCCC2)cc1
inactive: [1] | [2] | [3] | [4] | [5] | [6] | [7] | [8] | [9] | [10] | [11] | [12] | [13] | [14] | [15]

CCN1CN(CC)CN(CC)C1
inactive: [1] | [2] | [3] | [4] | [5] | [6] | [7] | [8] | [9] | [10] | [11] | [12] | [14]

C1=CCC(c2ccccc2)CC1 (stereo not given)
inactive: [1] | [2] | [3] | [4] | [5] | [6] | [7] | [8] | [9] | [10] | [19] | [11] | [12] | [13] | [14] | [15] | [20]

C[N+](C)(C)CC(O)CCl (stereo not given)
inactive: [1] | [2] | [3] | [4] | [5] | [6] | [7] | [8] | [9] | [10] | [11] | [12] | [14] | [15]

Cc1oc(=O)oc1CN1CCN(c2cc3c(cc2F)c(=O)c(C(=O)O)c2n3C(C)S2)CC1 (stereo not given)
inactive: [1] | [2] | [3] | [4] | [5] | [6] | [7] | [8] | [9] | [10] | [11] | [13] | [14] | [15]

O=C1NC2NC(=O)NC2N1 (stereo not given)
inactive: [1] | [2] | [3] | [4] | [5] | [6] | [7] | [8] | [9] | [10] | [11] | [13] | [14] | [15]
